# Inconclusive results are not listed. Entries that show only a call come without a potency. The source made the active and inactive calls. Calls follow the shape of the dose curve; as a rule, active = well fitted inhibition curve with a large enough effect; inconclusive = small, poorly fitted or top-dose-only effect; inactive = no such curve, though single readings can be large or run the other way.
# Experiment: Confirmatory screen NINDS Rhodamine qHTS for Zika virus inhibitors (AID 1347161); also: nearly all actives have a fitted effect of over 60% in size
# Details: purified enzyme assay, Rhodamine110 substrate fluorescence, 15 min; series mostly up to 114 µM
# Source text: Avindra Nath, Ph.D., National Institute of Neurological Disorders and Stroke (NINDS), Bethesda, MD
# Radhakrishnan Padmanabhan, Ph.D., Georgetown University (GU), Washington D.C.
# Zika Virus causes congenital defects, including microcephaly and is associated with Guillain-Barre syndrome, eningoencephalitis and myelitis in infected adult. […] Using a target-based approach, we hope to establish a screening paradigm to uncover novel, cell-active NS2B-NS3 protease (Zika Virus) specific inhibitors from NCATS' collection of small molecules using qHTS.
# Four assay panel was created to identify potential Zika Virus inhibitors. Namely, (1) GU unlinked NS2B-NS3 AMC tagged protease qHTS, (2) GU unlinked NS2B-NS3 Rhodamine tagged protease qHTS, (3) NINDS linked NS2B-NS3 AMC tagged protease qHTS, (4) NINDS linked NS2B-NS3 Rhodamine tagged protease qHTS. Active compounds were re-acquired and re-screened to confirm inhibition. Inhibitors were further screened against various confirmatory and counterscreens in dose response format.
# Early Translation Branch (ETB)
# National Center for Advancing Translational Sciences (NCATS), Rockville, MD
# National Institute of Health (NIH), Bethesda, Maryland
# For the linked assay, Nath lab (NINDS) provided the purified linked NS2B-NS3 protease which is consists of hydrophilic domain of NS2B linked to the NS3 protease domain by a flexible (-[…]-) linker. Control compound aprotinin is obtained from Thermo Scientific (#78432; Waltham, Massachusetts). Rhodamine110 substrate ([N-Cbz]-Nle-Lys-Arg-Arg-Rhod110-Arg-Arg-Lys-Nle-[N-Cbz]) was purchased from either Genscript or Bachem.
# 1536-well Protease (Rhodamine110 Substrate) Assay:
# Briefly, 3 microL of enzyme (25 nM final concentration), in assay buffer (10 mM Tris-HCl pH 8.0 with 0.01% Tween 20) were dispensed into a 1,536-well solid-bottom black plate (Greiner Bio One, Monroe, NC). Twenty-three nL of compounds (final concentration range 7.28 nM to 114 microM) or control Aprotinin (final concentration range 3.47 nM to 114 microM) were transferred via Wako Pin-tool (Wako Automation, Richmond, VA). Samples were incubated (room temperature, protected from light) for 15 minutes followed by a 1 microL Rhodamine110 substrate addition (1.5 microM final concentration). Plates were then immediately read on a ViewLux High-throughput CCD imager (PerkinElmer, Waltham, MA) equipped with FITC fluorescence optics (480(20) nm excitation, 540(25) nm emission), then incubated (room temperature, protected from light) for 15 minutes (~15% conversion). The change in fluorescence intensity over the 15-minute reaction period was normalized against no-inhibitor and no-enzyme controls and the resulting percent inhibition data were fitted to a 4-parameter Hill equation. Aprotinin was used as intraplate control.
# Potency is read from the fitted curve at half-maximal effect.
row,SMILES,Potency
1,CC(C)c1cc(C(C)C)c(CC(=O)NS(=O)(=O)Oc2c(C(C)C)cccc2C(C)C)c(C(C)C)c1,2.21 µM (active)
2,CN(C)CC(=O)N1CCC(c2ccc(NC(=O)c3ncc(C#N)[nH]3)c(C3=CCCCC3)c2)CC1,9.87 µM (active)
3,C[C@@H](NCc1cc2ccccc2[nH]1)c1cccc2ccccc12,inactive
4,CN[C@@H]1C[C@H]2O[C@@](C)([C@H]1OC)n1c3ccccc3c3c4c(c5c6ccccc6n2c5c31)C(=O)N[C@H]4O,inactive
5,Cc1ccc(-n2[nH]c(C)c(N=Nc3cccc(-c4cccc(C(=O)O)c4)c3O)c2=O)cc1C,2.21 µM (active)
6,c1cc(N[C@@H]2CCNC2)nc(-c2cnc3ccc(-c4cn[nH]c4)cn23)c1,inactive
7,CNC(=O)c1cccc(-c2ccc3c(N4CCOC[C@H]4C)nc(N4CCOC[C@H]4C)nc3n2)c1,inactive
8,O=c1c(O)c(-c2ccc(O)c(O)c2)oc2cc(O)ccc12,44.7 µM (active)
9,CCCCCCCCc1ccc(CCC(N)(CO)CO)cc1,inactive
10,COc1ccc(S(=O)(=O)Nc2cc(-c3c(O)ccc4ccccc34)c(O)c3ccccc23)cc1,8.77 µM (active)

# Reference: PubChem BioAssay (NCATS)
